# Laboratory results: PubChem BioAssay (NCI)
# The panel holds about 83,000 compounds, 20% with a hit somewhere; the sample as a whole holds those more often.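 For each line, cells grew in 96-well plates with the test compound present at a single concentration for 48 hours.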 Unmarked numbers belong to inactive results. Activity calls are given as the source filed them.
# System: RPMI-8226 leukemia
# Assay: NCI-60 one-dose screen, 48 h (100 = growth as untreated, 0 = no growth, -100 = all killed)
# Conditions: 10 µM unless noted
# Procedure: Growth inhibition of the RPMI-8226 human tumor cell line is measured as a screen for anti-cancer activity. Cells are grown in 96 well plates and exposed to the test compound for 48 hours. Compounds are tested at a single concentration, which is 10^-5 M for most compounds. The reported endpoint is percent growth (GI% or GIPRCNT), where numbers from 0 - 100% represent growth inhibition, and numbers from -100% - 0 represent cell death. For example, a value of 40 represents 60% growth inhibition. A value of 0 means no net growth occurred over the course of the experiment. A value of -40 indicates 40% of cells at the beginning of the experiment died by the end of the experiment. A value of -100 means all cells are dead at the end of the experiment.
# NCI-60 Human Tumor Cell Lines Screen was performed using the standard one-dose NCI protocol, which is described in more detail at https://dtp.cancer.gov/discovery_development/nci-60/default.htm.
# Compounds with GIPRCNT values below 10 were considered active. Activity score was based on GIPRCNT using the following formula: […]
# Score is 0 for GIPRCNT values of 100 or above, 50 for GIPRCNT values of 0, and 100 for GIPRCNT values of -100.
row,SMILES,growth
1,COc1cc2c(c(OC)c1OC)-c1ccc(N=NC(N)=S)c(=O)cc1[C@@H](NC(C)=O)CC2,30.8%
2,O=C(CNC1C2CC3CC(C2)CC1C3)Sc1nnc2sc3ccccc3n12 (stereo not given),97.3%
3,O=c1c2c3c(sc2n2c(CCl)nnc2n1Cc1ccccc1)CCCC3,-38.8% (active)
4,CCc1ccccc1NC(=O)c1sc2nc3c(cc2c1N)C(=O)CCC3,17.8%
5,COCCCNc1nc(NC(=O)c2ccc(F)cc2C)cc(-c2cccnc2)n1,90.2%
6,O=C(/C=C/c1ccc(B(O)O)cc1)/C=C/c1ccc(B(O)O)cc1,-23.5% (active)
7,COc1c(C2CC(=O)Nc3c2cnn3Cc2ccco2)cc2c(c1OC)OCO2 (stereo not given),-1.94% (active)
8,COc1ccc(-c2cc(-c3cccnc3)nc3sc4c(=O)n(-c5ccc(C)cc5)nnc4c23)cc1OC,99.7%
9,CCOC(=O)C(CC)n1c(=O)c2cc(OC)c(OC)cc2c2cnc3[nH]ccc3c21 (stereo not given),70.1%
10,COc1ccc2nc3cc(Cl)ccc3c(N3CCN(c4nccc(Nc5ccc(Cl)cc5)n4)CC3)c2c1,43.9%
11,O=C1Nc2ccc(Br)cc2C12CC(c1ccccc1)=NN2 (stereo not given),28.3%
12,CSc1nc(NCCO)c(C#N)c(-c2cccc(N)c2)n1,99.7%
13,CNC(=O)c1cc(Oc2ccc3nc(NC(=O)Nc4ccc(CN5CCOCC5)c(C(F)(F)F)c4)sc3c2)ccn1,5.34% (active)
14,CC(=O)C1=C(O)C=C2Oc3c(C(=O)/C=C/c4c(Cl)cccc4Cl)c(O)c(C)c(O)c3[C@]2(C)C1=O,-17.7% (active)
15,COc1ccc(C2c3ccc4ccccc4c3Oc3ncnc(N)c32)cc1 (stereo not given),86%
16,CCCCCCCCSC1=CC(=O)C(OC)=C(OC)C1=O,-24.5% (active)
17,COc1ccc2nc3cc(Cl)ccc3c(N3CCN(c4ccnc(N5CCOCC5)n4)CC3)c2c1,11.3%
18,CSc1[nH]c2ncnc(N)c2c1C#N,106%
19,CC1CN(C(C)C)C(=S)N(c2ccccc2)C1=O (stereo not given),120%
20,COc1ccc(-c2nn(-c3ccccc3)cc2/C=C/C(=O)OCc2cn(-c3ccc(F)c(Cl)c3)nn2)cc1,75.2%

row,SMILES,growth
1,COc1ccc(/C=C/C(=O)c2ccc(NC(=O)c3cc4cc5ccccc5nc4s3)cc2)cc1OC,99.4%
2,Cc1csc2ccc(Cl)cc12,109%
3,CCCCCCCCCCCCCCCCCCNC(=O)[C@H]1CSC(c2ccc(OC)c(F)c2)N1 (stereo not given in full),-46.8% (active)
4,Cc1ccc(N)cc1F,121%
5,COc1cccc(-c2cn3c(ccc4ccccc43)n2)c1,31.8%
6,CNCc1cccc2c1OCCOCCOCCN(C)S(=O)(=O)c1ccc(cc1)-c1cnc(N)c(n1)C(=O)N2,44.6%
7,COc1ccc(C(=O)COc2ccc(/C=C3\Oc4ccc(Cl)cc4C3=O)cc2)cc1,181%
8,Cc1cc(N/N=C/c2nc(-c3ccc(Cl)cc3)oc2C)c2cc(Br)ccc2n1,-15% (active)
9,CCN(CC)CC(O)c1cc(-c2ccc(Cl)cc2)nc2c(C)c(Cl)ccc12 (stereo not given),-32.2% (active)
10,COc1ccc(/C=N\NC(=O)CN2CCN(c3cc4c(cc3F)c(=O)c(C(=O)N/N=C/c3ccc(OC)cc3)cn4C3CC3)CC2)cc1,69.4%
11,O=C(CCCN1CCOCC1)Nc1ccc(Cn2nnc3c2C(=O)c2nnn(Cc4ccc(NC(=O)CCCN5CCOCC5)cc4)c2C3=O)cc1,37.5%
12,COc1cccc(/C=C\C(=O)c2ccccc2)c1,6.17% (active)
13,CCOC(=O)CC(C)=N,113%
14,CC1=C(NCCN2CCCC2)C(=O)c2c(OCc3cccc(Cl)c3)cccc2C1=O,60.9%
15,Fc1ccc(Cc2ccc(F)cc2)cc1,108%
16,Nc1cccc(NC(=O)C(=O)Nc2cccc(N)c2)c1,88.1%
17,O=[N+]([O-])c1cccc(-c2nc3sccn3c2-c2ccnc(NCCNS(=O)(=O)c3ccc(C(F)(F)F)cc3)n2)c1,4.8% (active)
18,CCCCCn1cnc2c(=S)nc[nH]c21,81.9%
19,O=C1/C(=C\c2cn(C(=O)c3ccc(Cl)cc3)c3ccccc23)c2ccccc2N1c1c(Cl)cccc1Cl,101%
20,COc1ccc(-c2c3c(nc4n[nH]c(-c5ccc(Cl)cc5)c24)-c2ccccc2C(=O)C3=O)cc1,-11.4% (active)
